Reference: PubChem BioAssay (EPA / NIEHS)
Records with an inconclusive call do not appear. Active and inactive are the calls of the source. Rule for the calls: active = hit-call score of the fitted dose curve at least 0.9, where 1 is the maximum; inconclusive = response in the unintended direction; inactive = score below 0.9. *1 amine or outer side, *2 acyl side, *3 side chain or, on linkers, in order; H or OH if unused. Where a SMILES comes first, the peptide text is derived from it. Bridges are numbered along the chain shown (N, C = ends). [ ]: non-standard residue; d: D form. The star is where a group is joined. X3 = NC1=N[C@@H]([C@H](N[*:1])C(=O)[*:2])C[C@H](O)N1; ΔAla(Z-3-ureido) = NC(=O)N/C=C(\N)C(=O)O; β3hOrn = NCCC[C@H](N)CC(=O)*; Dap = NC[C@H](N)C(=O)O

What was measured:
[1] = TOX21_p53_BLA_p2_viability: Viability Assessment in the Tox21 HCT-116 p53 Agonism Beta-lactamase Assay, Phase 2 (AID 2283591);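 note: compound exposure lasted 16 h at 37 °C; actives lower the ATP signal meaning cytotoxicity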
Procedure, shortened: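 HCT116 p53-bla cells, 4000/well, dosed after 5 h plating (217-fold dilution of DMSO stocks) and incubated 16 h at 37C. Viability taken as cellular ATP by CellTiter-Glo luminescence after 30 min RT; signal loss marks cytotoxicity.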

[2] = biological target: Cellular tumor antigen p53 (Homo sapiens) (UniProt P04637); assay: TOX21_p53_BLA_p2_ratio: Tox21 HCT-116 p53 Agonism Beta-lactamase Assay, Ratio, Phase 2 (AID 2283592)
Sequence of Cellular tumor antigen p53 (Homo sapiens) (P04637 whole entry, looked up): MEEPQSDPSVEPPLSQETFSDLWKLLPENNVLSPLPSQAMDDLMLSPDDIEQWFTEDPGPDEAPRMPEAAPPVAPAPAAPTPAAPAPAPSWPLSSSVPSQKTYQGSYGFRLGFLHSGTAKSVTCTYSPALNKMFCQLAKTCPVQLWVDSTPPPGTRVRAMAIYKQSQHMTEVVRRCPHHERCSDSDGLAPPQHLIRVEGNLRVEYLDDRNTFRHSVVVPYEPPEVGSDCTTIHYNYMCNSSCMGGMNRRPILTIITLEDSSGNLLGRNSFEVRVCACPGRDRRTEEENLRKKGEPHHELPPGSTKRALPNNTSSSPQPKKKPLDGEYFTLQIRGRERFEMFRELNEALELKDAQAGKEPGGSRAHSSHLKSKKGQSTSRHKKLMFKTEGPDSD
Procedure, shortened: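 Human colon HCT116 cells with an inducible p53 beta-lactamase reporter are exposed to test chemicals for 16 h at 37C. Reporter induction is read as the 460/530 nm emission ratio after CCF4-AM loading, normalized to DMSO.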

[3] = biological target: Cellular tumor antigen p53 (Homo sapiens) (UniProt P04637); assay: TOX21_p53_BLA_p5_ratio: Tox21 HCT-116 p53 Agonism Beta-lactamase Assay, Ratio, Phase 5 (AID 2283599)
Procedure, shortened: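 HCT-116 p53-bla cells (4000/well) plated 5 h, dosed with compound (217-fold DMSO dilution) for 16 h at 37 C; CCF4-AM substrate 2 h at room temperature. Activity is the 460/530 nm emission ratio (405 nm excitation), fitted in gain-of-signal direction versus DMSO.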

[4] = TOX21_p53_BLA_p5_viability: Viability Assessment in the Tox21 HCT-116 p53 Agonism Beta-lactamase Assay, Phase 5 (AID 2283600)
Procedure, shortened: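 Seeded cells (4000/well) settle 5 h before compound addition. Plates then incubate 16 h at 37C, receive FRET substrate for 2 h, and finally CellTiter-Glo, with luminescence measured after a 30 min room-temperature incubation.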

[5] = TOX21_p53_BLA_p4_viability: Viability Assessment in the Tox21 HCT-116 p53 Agonism Beta-lactamase Assay, Phase 4 (AID 2283597);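 note: hits lower the luminescence signal meaning cytotoxicity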
Procedure, shortened: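 Luminescent ATP readout (CellTiter-Glo, 30 min, room temperature) in the same wells as the p53 bla ratio. HCT116 cells were treated for 16 h at 37C with DMSO-dissolved compounds.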

[6] = biological target: Thyroid hormone receptor alpha (Rattus norvegicus) + Thyroid hormone receptor beta (Rattus norvegicus) (UniProt P18113+P63059); assay: TOX21_TR_LUC_GH3_Antagonist_Followup: Tox21 GH3 Thyroid Hormone Receptor Antagonism Luciferase Follow-Up Assay (AID 2283942)
Procedure, shortened: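 Antagonist mode: GH3 cells seeded 1,500/well, compounds at 15 concentrations (92 uM to 5nM final) plus T3 at 1.0 nM final, 24 h at 37C. Luciferase read with ONE-Glo after 30 min at room temperature.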

THRB (gene 7068) = THRB (gene 7068) (UniProt P10828); assay: TOX21_TRB_BLA_Antagonist_Followup_ratio: Tox21 Thyroid Hormone Receptor beta Antagonism Beta-lactamase (BLA) Follow-Up Assay, Ratio (AID 2283958)
Sequence of THRB (gene 7068) (P10828 whole entry, looked up, the tested form may be a part): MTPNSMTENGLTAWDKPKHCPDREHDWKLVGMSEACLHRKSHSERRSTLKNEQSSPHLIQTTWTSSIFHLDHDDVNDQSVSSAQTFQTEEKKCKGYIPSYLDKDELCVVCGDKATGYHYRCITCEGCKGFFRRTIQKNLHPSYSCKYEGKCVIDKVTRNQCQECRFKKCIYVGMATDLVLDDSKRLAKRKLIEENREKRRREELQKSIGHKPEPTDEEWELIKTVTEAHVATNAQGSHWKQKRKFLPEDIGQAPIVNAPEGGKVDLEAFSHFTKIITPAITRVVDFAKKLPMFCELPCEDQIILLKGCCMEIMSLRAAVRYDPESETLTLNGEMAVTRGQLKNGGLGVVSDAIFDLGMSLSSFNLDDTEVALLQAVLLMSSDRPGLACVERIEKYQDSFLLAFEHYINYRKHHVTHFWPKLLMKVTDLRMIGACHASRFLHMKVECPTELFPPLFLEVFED
Procedure, shortened: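 HEK293T TRb-bla (GAL4 DBD + hTRβ LBD), 2% cs-FBS phenol red-free DMEM, 5 h attach; cpds 11-pt triplicate, 18 h 37C; CCF4-AM 2 h RT; 460/530 ratio vs DMSO; CellTiter-Glo viability same wells.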

[7] = biological target: Retinoic acid receptor RXR-alpha (Homo sapiens) (UniProt P19793); assay: TOX21_TR_RXR_BLA_Antagonist_Followup_ratio: Tox21 Thyroid Hormone Receptor beta Retinoid X Receptor alpha (RXRa) Antagonism Beta-lactamase (BLA) Follow-Up Assay, Ratio (AID 2283972)
Sequence of Retinoic acid receptor RXR-alpha (Homo sapiens) (P19793 whole entry, looked up): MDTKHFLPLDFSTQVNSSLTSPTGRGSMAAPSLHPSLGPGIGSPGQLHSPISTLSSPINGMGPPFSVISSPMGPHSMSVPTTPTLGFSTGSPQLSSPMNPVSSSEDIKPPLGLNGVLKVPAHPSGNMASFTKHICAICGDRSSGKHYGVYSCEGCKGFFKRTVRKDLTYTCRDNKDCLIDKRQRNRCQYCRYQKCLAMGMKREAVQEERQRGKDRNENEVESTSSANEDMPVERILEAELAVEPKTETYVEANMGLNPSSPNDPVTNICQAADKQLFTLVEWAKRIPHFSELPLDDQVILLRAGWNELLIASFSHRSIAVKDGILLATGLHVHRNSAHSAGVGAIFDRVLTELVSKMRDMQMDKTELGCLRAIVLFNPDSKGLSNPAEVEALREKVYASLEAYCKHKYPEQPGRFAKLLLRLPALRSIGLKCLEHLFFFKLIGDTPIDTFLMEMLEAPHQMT
Procedure, shortened: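 Compounds were tested in triplicate at 11 concentrations on RXRa-bla HEK293T cells for 16 h. Substrate cleavage ratio, normalized to DMSO, gave the endpoint.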

[8] = TOX21_TR_RXR_BLA_Antagonist_Followup_viability: Viability Assessment in the Tox21 Thyroid Hormone Receptor beta Retinoid X Receptor alpha (RXRa) Antagonism Beta-lactamase (BLA) Follow-Up Assay (AID 2283979)
Procedure, shortened: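 RXRa-bla HEK293T cells (2,500/well, phenol red-free DMEM, 2% charcoal-stripped FBS) were attached 5 h, then exposed to compounds at 11 concentrations in triplicate for 16 h at 37C. Viability measured by CellTiter-Glo ATP luminescence, bidirectional fitting versus DMSO.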

[9] = biological target: Cellular tumor antigen p53 (Homo sapiens) (UniProt P04637); assay: TOX21_p53_BLA_p4_ratio: Tox21 HCT-116 p53 Agonism Beta-lactamase Assay, Ratio, Phase 4 (AID 2283601)
Procedure, shortened: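 HCT-116 p53 beta-lactamase reporter cells (4000/well) preincubated 5 h, then compound (217-fold dilution of DMSO stock) for 16 h at 37C. CCF4-AM substrate added 2 h at room temperature; 460/530 nm emission ratio fitted upward versus DMSO.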

[10] = TOX21_p53_BLA_p3_viability: Viability Assessment in the Tox21 HCT-116 p53 Agonism Beta-lactamase Assay, Phase 3 (AID 2283593);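 note: cells exposed to compound for 16 h before reading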
Procedure, shortened: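 HCT116 cells, 4000/well, dosed 5 h after plating by pin transfer (217-fold dilution from DMSO stock) and incubated 16 h at 37C, 5% CO2. Viability read as ATP luminescence with CellTiter-Glo after 30 min at room temperature.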

[11] = biological target: Cellular tumor antigen p53 (Homo sapiens) (UniProt P04637); assay: TOX21_p53_BLA_p3_ratio: Tox21 HCT-116 p53 Agonism Beta-lactamase Assay, Ratio, Phase 3 (AID 2283596)
Procedure, shortened: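 HCT116 p53-bla cells (4000/well) given compound in DMSO (217-fold dilution) after 5 h, incubated 16 h at 37C. CCF4-AM substrate 2 h at room temperature; 460/530 nm emission ratio, gain fitted against DMSO.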

Measured: AC50

Nc1ccn(C[C@@H](CO)OCP(=O)(O)O)c(=O)n1
inactive: [1] | [2] | [3] | [4]

CC(=O)SC[C@@H](C)C(=O)N1CCC[C@H]1C(=O)N[C@@H](Cc1ccccc1)C(=O)O
inactive: [1] | [2] | [3] | [4]

COc1ccc(/C=C/C(=O)Nc2ccccc2C(=O)O)cc1OC
active: [6] 2.7 µM
inactive: [1] | [2] | [5] | [4] | THRB (gene 7068) | [7] | [8]

NC(=S)NC(N)=S
inactive: [1] | [2] | [5] | [4] | [9]

C=C(C)C(=O)OCC[N+](C)(C)C
inactive: [1] | [2] | [9]
active: [3] 72.9 µM

CC(C)CN(C[C@@H](O)[C@H](Cc1ccccc1)NC(=O)O[C@@H]1CCOC1)S(=O)(=O)c1ccc(N)cc1
inactive: [1] | [2] | [4]

COC(=O)C1CC(=O)C(C(=O)OC)CC1=O (stereo unspecified)
inactive: [1] | [2] | [5] | [9]

OCc1ccccc1O
inactive: [1] | [2] | [3] | [4]

ClC(Cl)(Br)Br
inactive: [1] | [2] | [4]

CN(C)CCC(c1ccccc1)c1ccccn1 (stereo unspecified)
inactive: [1] | [2] | [3] | [4] | [9]

COc1nc(N)nc2nc[nH]c12
inactive: [1] | [2] | [4]

NS(=O)(=O)c1cc2c(cc1Cl)NC(CC1CCCC1)NS2(=O)=O (stereo unspecified)
inactive: [1] | [2] | [3] | [4]

NCCC[C@H](N)CC(=O)N[C@H]1CNC(=O)[C@H]([C@H]2C[C@H](O)NC(N)=N2)NC(=O)/C(=C/NC(N)=O)NC(=O)[C@H](CO)NC(=O)[C@H](CO)NC1=O (β3hOrn-[Dap]SS[ΔAla(Z-3-ureido)][X3]; lactam 1-C)
inactive: [1] | [2] | [5] | [9]

COc1ccc(N=[N+]([O-])c2ccc(OC)cc2)cc1
inactive: [1] | [2] | [3]

O=P(O)(O)C(O)(Cn1ccnc1)P(=O)(O)O
inactive: [1] | [2] | [3] | [4] | [9]

CC(N)CCCC(C)(C)O (stereo unspecified)
inactive: [1] | [2] | [4]

C=CCOc1cc(Cl)ccc1C(=O)NCCN(CC)CC
inactive: [1] | [2] | [3] | [9]

CCCCCCCCN
inactive: [1] | [2] | [3] | [4]

OC[C@@H](O)C(O)[C@@H](O)CO (stereo partly specified)
inactive: [1] | [2] | [3] | [4]

Cc1c(Cn2ccnc2)c2ccccc2n1CCC(=O)O
inactive: [1] | [2] | [3] | [4] | [9]

CCCCCCC
inactive: [1] | [10] | [11] | [5] | [3] | [9]

CCOC(CN1CCN(CC(C)C(=O)c2ccccc2)CC1)c1ccccc1 (stereo unspecified)
inactive: [1] | [10] | [11] | [5] | [3] | [4] | [9]

CNCc1ccccc1
inactive: [1] | [10] | [11] | [5] | [3] | [4] | [9]

CCCN(CCC)C(=O)C(CCC(=O)OCCCN1CCN(CCOC(=O)Cc2c(C)n(C(=O)c3ccc(Cl)cc3)c3ccc(OC)cc23)CC1)NC(=O)c1ccccc1 (stereo unspecified)
inactive: [1] | [10] | [11] | [5] | [3] | [9]

CCCCCCCCCCCBr
inactive: [1] | [10] | [11] | [5] | [3] | [9]

CCc1ncnc2cc(OC)c(OC)cc12
inactive: [1] | [10] | [11] | [5] | [3] | [4] | [9]

CNCCCC1c2ccccc2C=Cc2ccccc21
inactive: [1] | [10] | [11] | [5] | [3] | [4] | [9]

CC(C)n1nc(-c2cc3cc(O)ccc3[nH]2)c2c(N)ncnc21
active: [1] 23 µM | [5] 11.6 µM | [3] 34.6 µM
inactive: [10] | [11] | [4] | [9]

CCN(O)CC
inactive: [1] | [10] | [11] | [5] | [3] | [4] | [9]

Cc1c(C)c2c(c(C)c1OC(=O)CCC(=O)OCCO)CCC(C)(CCCC(C)CCCC(C)CCCC(C)C)O2 (stereo unspecified)
inactive: [1]
active: [10] 19.2 µM | [11] 37.3 µM | [5] 34.6 µM | [3] 16.2 µM | [4] 13.3 µM | [9] 37.8 µM

CCN(CC)CCOc1ccc(C(O)(Cc2ccc(Cl)cc2)c2ccc(C)cc2)cc1 (stereo unspecified)
inactive: [11] | [3] | [4]
active: [1] 35.9 µM | [10] 23 µM | [5] 30.7 µM | [9] 43 µM

CC(=NO)C(C)=NO
inactive: [1] | [10] | [11] | [5] | [3] | [4] | [9]

CCc1oc2ccccc2c1C(=O)c1cc(I)c(O)c(I)c1
active: [1] 23 µM | [10] 26.1 µM | [11] 20.8 µM | [5] 11 µM | [4] 24.1 µM | [9] 6.73 µM
inactive: [3]
